# Test results reported in PubChem BioAssay (NCATS).
# Inconclusive results are not listed. A call without a number means that no potency is given here. Calls of active or inactive are those of the source. Unless noted, the call rests on the fitted dose curve; in most records, active means well fitted curve in the direction sought with a large enough effect; inconclusive means small, poorly fitted or top-dose-only effect, or another doubt; inactive means no such curve, though single readings can be large; an effect the other way counts as inactive or inconclusive.
# What was measured:
# [1] = molecular target: ATP-dependent 6-phosphofructokinase (Trypanosoma brucei brucei) (UniProt O15648); test: qHTS Assay to Find Inhibitors of T. brucei phosphofructokinase: hit validation (AID 492961);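 further: luminescence reports ADP formed as PFK phosphorylates fructose-6-phosphate with ATP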; conditions: T. brucei PFK, ADP-Glo luminescence; series mostly up to 51.4 µM
# ATP-dependent 6-phosphofructokinase (Trypanosoma brucei brucei), sequence (O15648 whole entry, looked up): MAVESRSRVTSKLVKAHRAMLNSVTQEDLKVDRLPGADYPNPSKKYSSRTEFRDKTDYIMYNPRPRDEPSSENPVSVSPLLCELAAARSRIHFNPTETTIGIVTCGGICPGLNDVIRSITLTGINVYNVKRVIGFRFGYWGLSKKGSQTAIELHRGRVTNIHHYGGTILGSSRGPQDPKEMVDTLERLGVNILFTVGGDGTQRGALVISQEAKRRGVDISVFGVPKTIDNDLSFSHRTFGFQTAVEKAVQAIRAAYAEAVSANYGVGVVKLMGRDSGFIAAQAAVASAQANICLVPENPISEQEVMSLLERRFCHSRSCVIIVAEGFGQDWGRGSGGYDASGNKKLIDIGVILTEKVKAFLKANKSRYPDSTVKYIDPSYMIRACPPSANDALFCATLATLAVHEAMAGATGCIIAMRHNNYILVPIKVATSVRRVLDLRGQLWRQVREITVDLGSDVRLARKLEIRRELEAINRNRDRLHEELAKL
# How it was run: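 Measures ADP output of PFK (1.25 nM) at 0.1 mM ATP, 0.5 mM F6P, pH 8.0 TEA buffer with 5 mM MgCl2. No-enzyme wells define full inhibition; uninhibited enzyme wells define zero.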
# [2] = molecular target: Thyrotropin-releasing hormone receptor (Homo sapiens) (UniProt P34981); test: qHTS for Small Molecule Agonists and Allosteric Enhancers of Human TRH Receptor: Validation Screen for Agonists (AID 493127;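 active means calcium activation more than 3 SD above the typical response in the agonist read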;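 further: intracellular calcium rise by fluo-8 fluorescence before TRH EC20 addition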); conditions: TRH receptor agonist cell assay; at 2 µM; stronger effect = higher value
# Thyrotropin-releasing hormone receptor (Homo sapiens), sequence (P34981 whole entry, looked up): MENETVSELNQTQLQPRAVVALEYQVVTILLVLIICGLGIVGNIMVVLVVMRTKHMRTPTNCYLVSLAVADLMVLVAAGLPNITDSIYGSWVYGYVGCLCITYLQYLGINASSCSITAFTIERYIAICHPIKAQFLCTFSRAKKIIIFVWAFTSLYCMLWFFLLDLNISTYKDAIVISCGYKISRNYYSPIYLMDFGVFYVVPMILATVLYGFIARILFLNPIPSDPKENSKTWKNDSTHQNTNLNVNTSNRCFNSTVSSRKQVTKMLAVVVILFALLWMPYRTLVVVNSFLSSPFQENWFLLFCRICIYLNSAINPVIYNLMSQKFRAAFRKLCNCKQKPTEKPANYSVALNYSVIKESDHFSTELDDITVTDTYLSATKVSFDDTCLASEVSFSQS
# How it was run: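 Cells 2000/well, 10% FCS, 18 h 33.5C/5% CO2 → fluo-8 Ca dye, RT 30 min–1.5 h → FDSS baseline 10 × 1 s → compound added → 230 cycles (1 s/cycle) agonist mode. TRH controls.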
# [3] = molecular target: Galactokinase (Homo sapiens) (UniProt P51570); test: qHTS Validation Assay for Inhibitors of Human Galactokinase (GALK) (AID 493189); conditions: purified human GALK enzyme activity, qHTS 7-point titration; series mostly up to 57.5 µM
# Galactokinase (Homo sapiens), sequence (P51570 whole entry, looked up): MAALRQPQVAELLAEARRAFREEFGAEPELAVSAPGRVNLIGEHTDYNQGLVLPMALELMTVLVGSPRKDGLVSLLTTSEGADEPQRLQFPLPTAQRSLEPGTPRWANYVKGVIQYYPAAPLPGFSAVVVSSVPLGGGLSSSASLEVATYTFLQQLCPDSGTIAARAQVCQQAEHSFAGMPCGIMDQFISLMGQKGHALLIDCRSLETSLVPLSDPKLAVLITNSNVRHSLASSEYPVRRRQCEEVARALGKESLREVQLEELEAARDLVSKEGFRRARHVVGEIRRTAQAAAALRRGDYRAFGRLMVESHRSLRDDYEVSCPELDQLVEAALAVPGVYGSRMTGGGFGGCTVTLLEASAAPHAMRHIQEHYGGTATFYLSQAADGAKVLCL
# How it was run: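 GALK (5 nM) with 35 uM ATP and 100 uM galactose in HEPES pH8.0, MgCl2, NaCl, DTT, BSA; 1 h at room temperature. Residual ATP read by Kinase-Glo Plus luminescence after 10 min.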
# [4] = Validation screen for small molecules that induce DNA re-replication in SW480 colon adenocarcinoma cells (AID 504364); conditions: DNA re-replication phenotype (high-content imaging); series mostly up to 46.1 µM
# How it was run: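 250 cells/well; compound pinned in; 48 hr, 37 C, 5% CO2; Hoechst added, 40 min; nuclear fluorescence imaged, 405 ex / 500-530 em; re-replication scored as increase in high-intensity nuclei.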
# [5] = Validation screen for small molecules that induce genotoxicity in human embryonic kidney (HEK293T) cells expressing luciferase-tagged ELG1 (AID 493106); conditions: luminescence; series mostly up to 46.1 µM
# How it was run: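 Luminescence from an ELG1-luciferase fusion serves as the read-out, rising when genetic stress elevates ELG1 protein. HEK293T reporter cells (2,000 per well) received 23 nL compound, incubated 16 hr at 37 °C, then ONE-Glo for 30 min at room temperature.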
# [6] = molecular target: ATPase family AAA domain-containing protein 5 (Homo sapiens) (UniProt Q96QE3); test: Validation screen for small molecules that inhibit ELG1-dependent DNA repair in human embryonic kidney (HEK293T) cells expressing luciferase-tagged ELG1 (AID 493107); conditions: HEK293T ELG1-luciferase level, luminescence, 5-fluorouridine co-treatment, 16 h; series mostly up to 46.1 µM; further: nearly all actives have a fitted effect of over 70% in size; further: potency means the concentration at half of the fitted maximal effect
# ATPase family AAA domain-containing protein 5 (Homo sapiens), sequence (Q96QE3 whole entry, looked up, the tested form may be a part): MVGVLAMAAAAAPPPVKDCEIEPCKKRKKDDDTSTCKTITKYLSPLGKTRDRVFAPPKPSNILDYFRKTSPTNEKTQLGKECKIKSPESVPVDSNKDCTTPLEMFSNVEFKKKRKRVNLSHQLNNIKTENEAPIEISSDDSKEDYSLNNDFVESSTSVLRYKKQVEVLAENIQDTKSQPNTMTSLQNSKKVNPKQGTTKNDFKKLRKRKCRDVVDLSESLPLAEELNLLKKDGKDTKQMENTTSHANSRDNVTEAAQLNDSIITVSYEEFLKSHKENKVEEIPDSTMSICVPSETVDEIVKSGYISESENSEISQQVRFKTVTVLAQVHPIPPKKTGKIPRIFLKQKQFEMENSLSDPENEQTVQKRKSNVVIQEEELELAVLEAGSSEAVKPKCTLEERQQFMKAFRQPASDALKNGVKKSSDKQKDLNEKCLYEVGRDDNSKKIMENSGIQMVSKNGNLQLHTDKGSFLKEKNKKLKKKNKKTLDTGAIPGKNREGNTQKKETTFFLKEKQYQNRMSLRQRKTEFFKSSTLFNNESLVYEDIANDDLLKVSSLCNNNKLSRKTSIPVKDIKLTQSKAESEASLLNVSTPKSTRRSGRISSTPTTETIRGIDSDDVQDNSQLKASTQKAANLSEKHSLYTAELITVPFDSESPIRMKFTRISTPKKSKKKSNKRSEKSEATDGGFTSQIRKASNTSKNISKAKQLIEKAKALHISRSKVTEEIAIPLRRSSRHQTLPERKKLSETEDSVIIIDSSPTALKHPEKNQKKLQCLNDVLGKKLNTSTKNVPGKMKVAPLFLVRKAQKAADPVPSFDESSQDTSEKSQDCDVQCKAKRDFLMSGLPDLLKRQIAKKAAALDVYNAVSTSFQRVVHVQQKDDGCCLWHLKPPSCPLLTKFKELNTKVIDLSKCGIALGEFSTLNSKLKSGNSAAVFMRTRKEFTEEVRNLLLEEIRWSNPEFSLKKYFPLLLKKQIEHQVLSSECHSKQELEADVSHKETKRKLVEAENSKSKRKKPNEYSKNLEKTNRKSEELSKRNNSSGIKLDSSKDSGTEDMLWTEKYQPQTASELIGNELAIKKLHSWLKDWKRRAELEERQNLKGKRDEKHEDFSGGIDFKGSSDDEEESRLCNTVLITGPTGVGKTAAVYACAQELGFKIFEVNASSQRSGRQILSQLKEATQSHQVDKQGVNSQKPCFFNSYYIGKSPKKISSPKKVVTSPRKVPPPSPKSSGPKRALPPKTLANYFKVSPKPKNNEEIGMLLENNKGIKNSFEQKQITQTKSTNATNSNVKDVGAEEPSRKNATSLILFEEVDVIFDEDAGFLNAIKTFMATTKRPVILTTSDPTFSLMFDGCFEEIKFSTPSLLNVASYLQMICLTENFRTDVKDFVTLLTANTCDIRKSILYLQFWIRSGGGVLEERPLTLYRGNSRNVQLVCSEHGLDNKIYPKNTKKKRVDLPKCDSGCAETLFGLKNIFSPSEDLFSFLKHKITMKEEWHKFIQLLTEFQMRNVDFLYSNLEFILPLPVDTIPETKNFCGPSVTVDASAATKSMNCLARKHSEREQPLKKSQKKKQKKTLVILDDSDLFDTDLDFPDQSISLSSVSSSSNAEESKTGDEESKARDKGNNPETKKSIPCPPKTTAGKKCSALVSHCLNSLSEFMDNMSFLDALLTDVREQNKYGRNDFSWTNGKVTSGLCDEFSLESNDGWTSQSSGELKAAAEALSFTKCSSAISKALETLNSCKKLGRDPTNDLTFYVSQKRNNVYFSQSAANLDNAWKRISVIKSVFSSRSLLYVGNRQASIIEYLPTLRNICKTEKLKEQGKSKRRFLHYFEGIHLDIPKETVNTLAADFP
# How it was run: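 Luminescence from ONE-Glo, developed 30 min at room temperature, served as read-out of ELG1-luciferase levels. Beforehand, reporter HEK293T cells received 5-fluorouridine plus test compound for 16 hr at 37 °C.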
# [7] = Nrf2 qHTS screen for inhibitors: Validation (AID 493153; active means well fitted inhibition curve with a large enough effect in the main read-out, with a control signal flat, not every such curve was filed as active); conditions: A549 ARE-Fluc reporter, 18-24 h; viability change: measured here: cytotoxicity max response; luciferase luminescence, at 46.1 µM (top of the series)
# How it was run: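 Luminescence from an ARE-firefly luciferase reporter in A549 cells gives Nrf2 inhibition; an earlier CellTiter-Fluor fluorescent read flags cytotoxicity. Cells in 5% FBS OPTI-MEM received compound dilution series for 18-24 h at 37°C.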
# [8] = qHTS for Inhibitors of Cell Surface uPA Generation: Validation Assay (AID 493164); conditions: mouse cells, plasminogen activation; series mostly up to 38.3 µM
# How it was run: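 RAW 264.7 cells (4000/well) were plated overnight, then exposed for 18 h at 37 C, 5% CO2 to compounds in a 7-point 1:5 titration (2.45 nM–38.3 uM final). Intracellular ATP was read by ATP-Lite luminescence.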
# [9] = molecular target: Peptidyl-prolyl cis-trans isomerase NIMA-interacting 1 (Homo sapiens) (UniProt Q13526); test: qHTS Validation Assay to Find Inhibitors of Pin1 (AID 504536; active means well fitted inhibition curve with a large enough effect in the polarisation, with a control signal flat, not every such curve was filed as active; the % refers to the polarisation); conditions: Pin1 fluorescence polarization peptide binding assay; series mostly up to 57.5 µM
# Peptidyl-prolyl cis-trans isomerase NIMA-interacting 1 (Homo sapiens), sequence (Q13526 whole entry, looked up): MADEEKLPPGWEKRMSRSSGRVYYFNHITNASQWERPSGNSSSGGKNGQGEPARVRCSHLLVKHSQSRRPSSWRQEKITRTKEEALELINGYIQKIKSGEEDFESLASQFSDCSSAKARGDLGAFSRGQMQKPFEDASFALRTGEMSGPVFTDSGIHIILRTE
# How it was run: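 Fluorescence polarization competition: compounds (titration) displace HiFluor-488-labeled Pin1-1b peptide from Pin1 (0.3 uM final) in pH 7.5 HEPES buffer with DTT, 10 min at room temperature; %Activity normalized to no-enzyme wells, curves fitted.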
# [10] = molecular target: Phosphoglycerate kinase, glycosomal (Trypanosoma brucei brucei) (UniProt P07378); test: qHTS Validation Assay to Find Inhibitors of Phosphoglycerate Kinase (AID 504547); conditions: enzymatic PGK inhibition, coupled luminescence read-out; series mostly up to 57.5 µM
# Phosphoglycerate kinase, glycosomal (Trypanosoma brucei brucei), sequence (P07378 whole entry, looked up): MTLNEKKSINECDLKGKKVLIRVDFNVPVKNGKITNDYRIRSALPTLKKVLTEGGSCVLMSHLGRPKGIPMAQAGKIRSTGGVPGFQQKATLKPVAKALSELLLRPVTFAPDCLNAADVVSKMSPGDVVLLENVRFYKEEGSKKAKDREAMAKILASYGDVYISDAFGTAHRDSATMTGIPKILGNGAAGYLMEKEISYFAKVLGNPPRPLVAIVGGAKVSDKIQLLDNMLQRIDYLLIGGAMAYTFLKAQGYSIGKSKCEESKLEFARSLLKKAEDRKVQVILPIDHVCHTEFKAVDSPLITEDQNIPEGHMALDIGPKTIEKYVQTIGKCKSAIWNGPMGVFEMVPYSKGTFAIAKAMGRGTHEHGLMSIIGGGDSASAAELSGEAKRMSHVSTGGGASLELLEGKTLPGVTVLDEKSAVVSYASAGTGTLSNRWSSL
# How it was run: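 Inhibition of the enzyme is judged by a Kinase-Glo Plus luminescent signal following a one-hour incubation at room temperature. Because 1,3-BPG is unstable, it is made in situ by GAPDH at 100nM final; no-PGK wells define the baseline.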
smiles,measurement,setting,value
C[C@]12C=CC(=O)C=C1CC[C@@H]1[C@@H]2CC[C@@]2(C)[C@H]1CC[C@]2(C)O,Potency,[1],inactive
c1ccc2nc(N3CCNCC3)ccc2c1,activation,[2],-0.562% (inactive)
same,outcome,[3],inactive
same,outcome,[4],inactive
Cc1c(Cl)c(=O)oc2cc(OP(=O)(OCCCl)OCCCl)ccc12,Potency,[1],inactive
CC[C@H]1CN2CCc3cc(OC)c(OC)cc3[C@@H]2C[C@@H]1C[C@H]1NCCc2cc(OC)c(OC)cc21,outcome,[5],inactive
same,Potency,[6],0.259 µM (active)
c1cc2c(c(N3CCNCC3)c1)OCCO2,Potency,[1],inactive
CNC(=O)NC(O)C(Cl)(Cl)Cl (stereo not drawn),Potency,[1],inactive
CCN(CC)CCOC(=O)C(C)(c1ccccc1)c1ccccc1,Potency,[1],inactive
CCN(Cc1ccc(Cl)nc1)/C(=C/[N+](=O)[O-])NC,Potency,[1],inactive
O=c1n(Cl)c(=O)n(Cl)c(=O)n1Cl,Potency,[1],inactive
CCOC(=O)NC(O)C(Cl)(Cl)Cl (stereo not drawn),Potency,[1],inactive
CCCCCCCCC(=O)NCc1ccc(O)c(OC)c1,outcome,[3],inactive
same,outcome,[4],inactive
CC(C)C(Br)C(=O)NC(N)=O (stereo not drawn),Potency,[1],inactive
CC(N)C(=O)OC(C)(C)Cc1ccc(Cl)cc1 (stereo not drawn),outcome,[3],inactive
same,outcome,[4],inactive
COC(=O)C1=C(C)NC(C)=C(C(=O)OC)C1c1ccccc1[N+](=O)[O-],Potency,[6],18.3 µM (active)
C[N+](C)(C)CCOC(=O)C(O)(c1ccccc1)c1ccccc1,Potency,[1],inactive
NC(=O)CN1CCCC1=O,Potency,[1],inactive
same,outcome,[5],inactive
same,Potency,[6],inactive
same,activation,[2],-0.312% (inactive)
same,outcome,[7],inactive
same,viability change,[7],-6.84%
same,outcome,[8],inactive
same,outcome,[3],inactive
same,outcome,[4],inactive
same,outcome,[9],inactive
same,outcome,[10],inactive
CNC(=O)Oc1cccc2ccccc12,Potency,[1],inactive
N#Cc1nn(-c2c(Cl)cc(C(F)(F)F)cc2Cl)c(N)c1S(=O)C(F)(F)F (stereo not drawn),Potency,[1],inactive
